This note sets out measurements from PubChem BioAssay (EPA / NIEHS).

Several values for one entry are separate records, joined by “and”; a condition that tells them apart may be missing. Equal entries are not always repeated. Some structures have more than one record in an assay (separate samples or runs), and their calls can disagree. Activity calls are given as the source filed them. How the source made its calls: active means hit-call score of the fitted dose curve at least 0.9, where 1 is the maximum; inactive means score below 0.9.

E-selectin (Homo sapiens), sequence (P16581 whole entry, looked up): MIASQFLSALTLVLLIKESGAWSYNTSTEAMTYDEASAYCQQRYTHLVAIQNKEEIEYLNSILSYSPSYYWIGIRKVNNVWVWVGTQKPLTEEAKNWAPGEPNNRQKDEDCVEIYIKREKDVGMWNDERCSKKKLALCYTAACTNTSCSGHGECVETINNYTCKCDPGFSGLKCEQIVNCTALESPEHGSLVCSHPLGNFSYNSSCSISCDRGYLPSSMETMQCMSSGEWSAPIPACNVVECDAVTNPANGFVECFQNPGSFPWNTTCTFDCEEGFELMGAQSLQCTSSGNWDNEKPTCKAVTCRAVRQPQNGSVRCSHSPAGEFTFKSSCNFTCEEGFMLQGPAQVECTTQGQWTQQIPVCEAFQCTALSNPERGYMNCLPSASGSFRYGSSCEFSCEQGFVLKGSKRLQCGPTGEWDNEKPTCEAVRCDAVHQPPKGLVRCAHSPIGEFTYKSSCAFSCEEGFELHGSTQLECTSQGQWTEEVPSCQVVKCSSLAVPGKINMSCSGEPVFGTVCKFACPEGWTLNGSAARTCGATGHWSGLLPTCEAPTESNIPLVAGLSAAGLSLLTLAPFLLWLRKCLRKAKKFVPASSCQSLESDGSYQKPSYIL

Read-out in the test: E-selectin (Homo sapiens) (UniProt P16581)
The test can be described thus: BSK_3C_Eselectin: BioMAP Diversity Plus: 3C Assay for Eselectin Biomarker Activity (AID 2283015). As to conditions: primary human endothelial cells (HUVEC); actives raise or lower the signal. The protocol: BSK_3C is a cell-based, multiplexed-readout assay that uses umbilical vein endothelium, a human vascular primary cell, with measurements taken at 24 hours after chemical dosing in a 96-well plate.BSK_3C_Eselectin is an assay component measured in the BSK_3C assay. It measures E-selectin antibody related to regulation of gene expression using ELISA technology.Data from the assay component BSK_3C_Eselectin was analyzed into 1 assay endpoint. This assay endpoint, BSK_3C_Eselectin, was analyzed with bidirectional fitting relative to DMSO as the negative control and baseline of activity. Using a type of binding reporter, gain or loss-of-signal activity can be used to understand changes in the signaling as they relate to the gene SELE. Furthermore, this assay endpoint can be referred to as a primary readout, because this assay has produced multiple assay endpoints where this one serves a signaling function. To generalize the intended target to other relatable targets, this assay endpoint is annotated to the cell adhesion molecules intended target family, where the subfamily is selectins.
The levels of cell surface (or secreted, indicated by the prefix "s") biomarker endpoints were measured by ELISA. Overt cytotoxicity to cells in confluent adherent cultures (all systems other than the BT system) was assessed by measuring total protein levels using sulforhodamine B (SRB) staining in parallel cultures at the time of biomarker measurements, indicated as SRB endpoints. For proliferation assays for adherent cell types, individual cell types are cultured at sub-confluence and relative cell numbers quantified by SRB staining at time points optimized for each system (48 h: 3C and CASM3C systems; 72 h: BT and HDF3CGF systems; 96 h: SAg system). SRB was performed by staining cells with 0.1% SRB after fixation with 10% TCA and reading wells at 560 nm.Viability and proliferation of PBMC (T cells) was quantified by Alamar Blue reduction for the SAg and BT systems. For PBMC viability (referred to as PBMC Cytotoxicity within the assay endpoint names), cells were plated (75,000/well in a 96-well plate) and then chemical samples added for 1 h before addition of activators, SEB and TSST-1 (20 ng/mL final concentration each). Cells were incubated for 90 h. Then, Alamar Blue (20 uL/well) (Invitrogen, Cat DAL1100) was added for 6 h, and the plates were read with a fluorescence microplate reader at 546/580 nm (excitation/emission). For PBMC proliferation, cells were plated and activated as above but incubated for only 16 h prior to addition of Alamar Blue. Plates were read after 6 h.
As to `Oc1c(Cl)c(Cl)c(Cl)c(Cl)c1Cl`, the AC50 (as a rule, the midpoint of the concentration-response curve, whichever way the signal moves) was 14 µM (active) and 10.8 µM (active).
In the case of `CCCN(CCC)N=O`, the result was inactive.
The same measure, in the same setting: next, `COS(=O)(=O)OC`: “inactive”; `CN(C)c1nc(=O)n(C2CCCCC2)c(=O)n1C`: “inactive”; `CCCCCCCCOC(=O)c1ccccc1C(=O)OCCCCCCCC`: “inactive”.
On the same count and under the same terms, next, `Nc1ccc(-c2ccc(N)cc2)cc1`: “inactive”.
Turning to `CCOC(=O)C(O)(c1ccc(Cl)cc1)c1ccc(Cl)cc1`, the AC50 is 32 µM (active).
Turning to `CCC(C)(c1ccc(O)cc1)c1ccc(O)cc1`, the outcome was inactive.
The same measure, in the same setting: under `Cc1ccccc1[N+](=O)[O-]` stands “inactive”.
The same measure, in the same setting: next, `Cc1ccc(O)c(C)c1`: “inactive”.
`c1cc2ccc3cccc4ccc(c1)c2c34`: the outcome was inactive.
As to `O=C(O)C(F)(F)C(F)(F)C(F)(F)C(F)(F)C(F)(F)C(F)(F)C(F)(F)C(F)(F)C(F)(F)F`, the outcome was inactive; the AC50 was 53.8 µM (active) and 54.9 µM (active).
Take `Clc1ccc(C(c2ccccc2Cl)C(Cl)(Cl)Cl)cc1` (stereo not given): the AC50 is 17.1 µM (active).
With `Clc1ccc(Cl)cc1`, the result was inactive.
On the same count and under the same terms, next, `O=C(NC(=O)c1cc(F)c(F)cc1Cl)Nc1cc(F)ccc1N1CCC(C(=O)O)CC1`: “inactive”.
Turning to `CCCCCCCCCc1ccc(O)cc1`, the AC50 is 14.3 µM (active).
For the molecule `COc1ccc(O)c(C(C)(C)C)c1`, the outcome was inactive.
The same measure, in the same setting: next, `C[C@]12CCC(=O)C=C1CC[C@@H]1[C@@H]2CC[C@@]2(C)[C@H]1CC[C@]2(C)O`: “inactive”; `Cc1cc(O)ccc1Cl`: “inactive”.
On the same count and under the same terms, under `CCOCCOC(C)=O` stands “inactive”; under `Nn1cnnc1`, “inactive”.
On the same count and under the same terms, under `CC(c1ccc(O)cc1)(c1ccc(O)cc1)c1ccc(O)cc1` stands “inactive”.
On to `CCCCCCCCCC[N+](C)(C)CCCCCCCCCC`, for which the AC50 is 4.77 µM (active).
In the case of `Oc1ccc(Cl)cc1Cl`, the outcome was inactive.
Regarding `N#Cc1ccc(N(CC(N)=O)CC(F)(F)F)cc1C(F)(F)F`, the outcome was inactive.
On the same count and under the same terms, next, `C1CC2OC2CC1C1CO1` (stereo not given): “inactive”; `c1ccc(-c2ccccc2)cc1`: “inactive”.
The same measure, in the same setting: under `C=CC(N)=O` stands “inactive”.
Take `CO/C=C(/C(=O)OC)c1ccccc1COc1cccc(C(F)(F)F)n1`: the AC50 is 7.64 µM (active).
Regarding `Cc1ccccc1O`, the outcome was inactive.
Same read-out and setting: next, `Cc1cccc([N+](=O)[O-])c1`: “inactive”.
On to `ClC(Cl)=C(c1ccc(Cl)cc1)c1ccc(Cl)cc1`, for which the AC50 is 30.7 µM (active).
Consider `CN(C)CCO`, for which the outcome was inactive.
On the same count and under the same terms, next, `CCSC(=O)N(CC)C1CCCCC1`: “inactive”; `O=C(NC(=O)c1c(F)cccc1F)Nc1cc(Cl)c(OC(F)(F)C(F)F)c(Cl)c1`: “inactive”.
Still for that read-out and setting: under `CCC(C)(CC)c1cc(NC(=O)c2c(OC)cccc2OC)on1` stands “inactive”; under `Cc1cccc(C)c1N`, “inactive”.
Turning to `C[C@]12CCC(=O)C=C1CC[C@@H]1[C@@H]2CC[C@]2(C)C(=O)CC[C@@H]12`, the outcome was inactive.
Still for that read-out and setting: next, `C=CC(=O)NCNC(=O)C=C`: “inactive”.
